Shiga inhibitor: inhibitors of Shiga toxin in Vero cells; Vero cells, Shiga toxin protein synthesis inhibition reporter; 290,000 compounds, 9.2% hits; inhibition, % at 38.7 µM; in the data active = inhibition mostly above about 28%, no sharp cut-off; inactive = mostly below about 43%
AmpC inh no detg: AmpC beta-lactamase inhibition without detergent; P00811; AmpC nitrocefin hydrolysis, absorbance 480 nm, 0.0001% Triton; Potency, µM (titrated, usually from 57.1 µM), actives largely listed as inhibitors; 330,000 compounds, 0.52% hits; also: nearly all actives have a fitted effect of over 20% in size
Target sequence (P00811 whole entry, looked up): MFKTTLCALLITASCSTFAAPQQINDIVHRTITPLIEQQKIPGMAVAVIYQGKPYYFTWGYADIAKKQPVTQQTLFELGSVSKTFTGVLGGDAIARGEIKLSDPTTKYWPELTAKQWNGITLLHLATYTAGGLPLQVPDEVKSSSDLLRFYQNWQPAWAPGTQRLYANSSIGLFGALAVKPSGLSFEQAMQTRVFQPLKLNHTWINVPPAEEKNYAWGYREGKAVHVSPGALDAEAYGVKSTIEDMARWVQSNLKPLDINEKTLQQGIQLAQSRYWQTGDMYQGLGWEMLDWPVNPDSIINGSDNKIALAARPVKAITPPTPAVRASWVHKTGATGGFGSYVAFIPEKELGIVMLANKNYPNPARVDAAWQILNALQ
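AmpC (5.3 nM in the dispensed reagent) in 20 mM phosphate pH 7.0 with 0.01% (detergent screen) or 0.0001% Triton X-100 was preincubated with compounds for 15 min at room temperature. Nitrocefin was then added from an 800 uM solution, and hydrolysis was followed at 480 nm.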
NS1 inh: blocks influenza NS1 protein function; Potency, µM (series often up to 46.1 µM); 270,000 compounds, 0.4% hits; calls by dose curve; also: actives are rising curves; nearly all actives have a fitted effect of over 50% in size
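Compounds were scored for reversing the slow growth caused by influenza A NS1 in S. cerevisiae, measured by optical density at 600 nm. Assay medium contained 2% galactose at pH 6.0; NS1-free yeast of the same strain were the positive control.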
Cycloheximide cs: counter-screen hit for Shiga toxin inhibitors, cycloheximide | 300,000 compounds, 12% hits | cell reporter, cycloheximide protein synthesis inhibition counterscreen | max response, %; in the data active = max response mostly above about 13%, no sharp cut-off; inactive = mostly below about 14%; also: read at 38.3 µM for the half of the compounds with a filed dose
AmpC inh detg: inhibitors of E. coli AmpC beta-lactamase with detergent; AmpC hydrolysis of nitrocefin, absorbance 480 nm, 0.01% Triton; Potency, µM (series often up to 114 µM), hits mostly inhibitors; 370,000 compounds, 0.041% hits; also: nearly all actives have a fitted effect of over 25% in size
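20 mM phosphate pH 7.0 + 0.01% (detergent screen) or 0.0001% Triton X-100; 5.3 nM AmpC reagent; cpd preinc 15 min RT; nitrocefin (800 uM stock) to start; A480 q20 s × 4 min; Activity was normalised to no-enzyme and no-compound control wells.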
Numbers stand for hits; – = inactive; ? = inconclusive; · = no result given; + = active, no number. The full list was thinned out, with hits kept by preference. Unless noted, calls follow the shape of the dose curve; as a rule, active = well fitted curve in the direction sought with a large enough effect; inconclusive = small, poorly fitted or top-dose-only effect, or another doubt; inactive = no such curve, though single readings can be large; an effect the other way counts as inactive or inconclusive.

SMILES | Shiga inhibitor | AmpC inh no detg | NS1 inh | Cycloheximide cs | AmpC inh detg
Cc1ccc(Nc2ccc(NCc3ccccc3)nn2)cc1C | 67.6 | – | – | 32.6 | ?
COCC(=O)NCc1ccc2c(c1)cc(C)n2C | – | – | – | – | –
Cc1ccc(CNC(=O)CN(C)S(=O)(=O)c2cccs2)cc1 | – | – | · | 28 | –
CC(C)NS(=O)(=O)c1ccc(NC(=O)Cc2ccsc2)cc1 | – | – | – | – | –
CCOC(=O)c1ccc(-c2ccc(/C=C(\C#N)C(=O)Nc3ccc(C)cc3OC)o2)cc1 | · | · | · | · | –
C/C(=N\OC(=O)c1ccc(F)cc1)c1ccc(F)c(F)c1 | – | – | – | – | –
CC(C)c1ccc(N2C(=O)NC(=O)/C(=C/c3cnc(-c4ccccc4)nc3)C2=O)cc1 | – | – | – | – | ?
COc1ccccc1C(=O)N1CCN(C(=O)c2oc3ccc(C)cc3c2C)CC1 | – | – | – | – | –
COCCNC(=O)CSc1cn(CC(=O)N2CCCCCC2)c2ccccc12 | · | · | · | · | –
COc1ccc(S(=O)(=O)N2CCOCC2)cc1NC(=O)CSc1nnc(N)s1 | · | – | · | · | ?
COc1ccccc1C(=O)Nc1sc2c(c1C#N)CCC2 | · | – | – | 12.1 | –
CCOc1ccc(N2CC(C(=O)NCCc3ccc(S(N)(=O)=O)cc3)CC2=O)cc1 (stereo unspecified) | – | – | – | – | –
O=C(/C=C/Nc1ccccc1)c1ccccc1 | – | – | – | 26.9 | –
O[C@@H](C1=C/C(=C\c2ccncc2)c2ccccc21)c1ccncc1 | · | · | – | · | ·
O=C(c1ccccc1)c1cccc(NC(=O)c2ccc(Br)o2)c1 | – | – | – | 39 | –
N#Cc1c(NC(=O)C2CC(c3c(F)cccc3Cl)=NO2)sc2c1CCC2 (stereo unspecified) | 36 | – | – | 23 | –
O=C(OCc1cccc2ccccc12)c1ccc2c(=O)[nH]c(CN3CCOCC3)nc2c1 | – | – | – | – | –
CCCCN1CC(=O)N2[C@H](c3ccc(OC)cc3)[C@@H]3C(=O)N(CC)C(=O)[C@@H]3[C@]2(C)C1=O | – | – | – | – | –
Cc1cccc(CS(=O)(=O)c2ncc(Cl)c(C(=O)Nc3c(C)cccc3C)n2)c1 | – | – | – | 22 | –
COc1ccc(-c2noc(Cc3ccc(Cl)cc3)n2)cc1OC | – | – | – | – | ?
Brc1ccc(C2=NC(Cc3ccccc3)CO2)cc1 (stereo unspecified) | 77 | – | – | 52 | –
CCOC(=O)CSc1nc2c(sc3ccccc32)c(=O)n1Cc1ccc(C)cc1 | · | · | · | · | –
Cc1cc(C)n(-c2nc3cc(Cl)c(Cl)cc3nc2Nc2c(C)cccc2C)n1 | · | · | · | · | –
COc1cc(CO)ccc1OCc1ccc(Cl)nc1 | 149 | – | – | 51 | –
CC(=O)Nc1ccc(OCC(=O)Nc2ccc(Cl)c(S(=O)(=O)N3CCOCC3)c2)cc1 | · | – | · | · | ·
SMILES | Shiga inhibitor | AmpC inh no detg | NS1 inh | Cycloheximide cs | AmpC inh detg
CCCCCc1ccc(C2=NNC(=O)CC2)cc1 | · | – | – | 14 | –
CCOc1ccccc1NC(=O)c1nnn(-c2ccc3c(c2)OCCO3)c1N | 64.0 | – | – | 26.0 | –
COc1ccc(NC(=O)N2CCCc3ccccc32)c(OC)c1 | – | – | – | 17 | ?
COc1ccc(-c2csc(-n3ncc(C(=O)O)c3C(F)(F)F)n2)cc1 | 135 | – | – | 74 | –
O=[N+]([O-])c1cccc(-c2ccc(C(=S)N3CCOCC3)o2)c1 | 72.4 | – | – | 39.1 | –
CCCS(=O)(=O)N1CC(=O)N(c2cc(C)cc(C)c2)C(C)(C(=O)NC2CCCCCC2)C1 (stereo unspecified) | · | · | · | · | –
COc1ccc(N/N=C(\C#N)C(=N)N2CCCCC2)cc1 | 68.1 | – | – | 42.8 | –
CC(C)CNC(=O)c1oc2ccccc2c1COc1ccccc1 | – | – | – | – | –
O=C(CO/N=C1\CCCc2nonc21)Nc1ccccc1Cl | – | – | – | – | ?
Cc1nn(-c2ccccc2)c(N)c1C(O)(CSc1nccn1C)C(F)(F)F (stereo unspecified) | – | – | – | – | ?
COc1ccc(OC)c(NC(=O)CSc2nc3ccccc3c(=O)n2CCNC(C)=O)c1 | – | – | – | – | –
CC(=O)N1CC(C)Sc2ccc(S(=O)(=O)NC3CCCCC3C)cc21 (stereo unspecified) | – | – | – | – | –
O=C(NC1CC1)c1ccc(CSCc2cccc(F)c2)o1 | – | – | – | 11 | –
CN1C(=O)SC(Nc2ccc(F)cc2)C1=O (stereo unspecified) | – | – | – | – | –
CSCCOC(=O)C1=C(C)Nc2ccc(C)cc2S1 | – | – | – | 14 | –
O=C(N/N=C/c1cccc(Oc2ccccc2)c1)c1ccccc1F | + | – | – | 73 | –
Nc1nnc(COc2ccc(Br)cc2Br)s1 | 91.7 | – | – | 21.1 | –
CCOC(=O)C1CCN(c2ncnc3c2oc2ccccc23)CC1 | – | – | – | – | –
Cc1nc2nc(-c3ccco3)nn2c(C)c1Cl | – | – | – | 13.9 | –
CC(Sc1nnc(NCc2ccccc2)s1)C(=O)Nc1ccc2c(c1)C(=O)c1ccccc1C2=O (stereo unspecified) | 64.4 | – | ? | 63.0 | –
O=[N+]([O-])c1ccccc1OCc1nc(-c2cccs2)no1 | 178.9 | – | · | 61.1 | –
COc1ccccc1Nc1nc2ccccc2[nH]1 | 90.9 | – | – | 28.6 | –
Cc1cc(C)cc(NC(=O)CCc2nnc3n(CC(C)C)c(=O)c4ccccc4n23)c1 | · | · | · | · | –
Cc1cc(C)nc(SCC(=O)c2ccc(O)c(O)c2)n1 | – | – | ? | – | –
Cc1cc(C)c2c(-n3cccc3)c(C(=O)NCc3cccc(F)c3)sc2n1 | · | · | · | · | –
SMILES | Shiga inhibitor | AmpC inh no detg | NS1 inh | Cycloheximide cs | AmpC inh detg
C=CCN(c1ccccc1)S(=O)(=O)c1cccc(C(=O)Nc2nc3ccccc3[nH]2)c1 | – | 10µM | – | – | –
CCOC(=O)N/N=C/c1ccc(F)cc1 | 70 | – | – | 39 | –
CCOC(=O)c1cncc(C#CCO)c1 | – | – | – | – | –
O=C(Nc1ccc(N2CCN(C(=O)c3ccco3)CC2)c(Cl)c1)c1cccs1 | 29 | – | – | 22 | –
CCCCCOc1ccc(CN2CCOCC2)cc1Cl | 102.2 | – | – | 41.2 | –
CC1=NN(c2ccccc2)C(=O)/C1=C\N(O)c1ccccc1 | – | – | – | 13 | –
FC(F)Oc1ccc(NC(=S)Nn2cnnc2)cc1 | – | – | · | – | –
CN(C)c1cccc(C(=O)NC2CCCCCC2)c1 | 43 | – | – | 40 | –
COc1cccc(/C=C2\Oc3cc(OC(=O)N4CCOCC4)ccc3C2=O)c1 | – | – | – | – | –
Cc1ccc(C(=O)O)cc1-c1ccc(/C=C2\SC(=O)N(CC(=O)Nc3ccccc3)C2=O)o1 | – | – | – | – | 56µM

Screening results deposited in PubChem by National Center for Advancing Translational Sciences (NCATS).
